Eleven compounds from PubChem BioAssay AID2283227 (EPA ToxCast) can be followed below.

Molecules are shown by their SMILES. Results filed as inconclusive are left out. The source made the active and inactive calls. Rule for the calls: active = hit-call score of the fitted dose curve at least 0.9, where 1 is the maximum; inconclusive = response in the unintended direction; inactive = score below 0.9.

One may read the AC50 as the concentration at which the activity in the assay is half-maximal.

The test system of this assay is pig Methylenetetrahydrofolate Reductase (MTHFR), gene 397180. Put plainly: NVS_ENZ_pMTHFR: NovaScreen (NVS) Enzymatic Assay for pig Methylenetetrahydrofolate Reductase (MTHFR). The protocol:
NVS_ENZ_pMTHFR is a biochemical, single-readout assay that uses extracted gene-proteins from Porcine kidney in a tissue-based cell-free assay. Measurements were taken 1 hour after chemical dosing in a 96-well plate.NVS_ENZ_pMTHFR is one of one assay component(s) measured or calculated from the NVS_ENZ_pMTHFR assay. It is designed to make measurements of enzyme activity, a form of enzyme reporter, as detected with scintillation counting signals by Lysate-based radiodetection technology.Data from the assay component NVS_ENZ_pMTHFR was analyzed into 1 assay endpoint. This assay endpoint, NVS_ENZ_pMTHFR, was analyzed in the positive analysis fitting direction relative to DMSO as the negative control and baseline of activity. Using a type of enzyme reporter, loss-of-signal activity can be used to understand changes in the enzymatic activity as they relate to the gene MTHFR. Furthermore, this assay endpoint can be referred to as a primary readout, because this […] where this one serves a enzymatic activity function. To generalize the intended target to other relatable targets, this assay endpoint is annotated to the oxidoreductase intended target family, where the subfamily is methylenetetrahydrofolate reductase.
Binding assays used specific radioligands (tritiated, iodinated) with non-radioactive competitive displacement ligands in agonist or antagonist protocols (as indicated) and various reference compounds and inhibitors to titrate specific binding to receptors and transporters. Most enzyme assays (CYPs, kinases, phosphatases, proteases, HDACs) used recombinant protein and specific substrates (fluorescence mostly, some colorimetric and radioactive) and inhibitors, followed by a biochemical separation of substrate and product. All assays for the biochemical HTS were initially run in duplicate at a single concentration (10 uM for CYP450 assays and 25 uM for all others). Assay-chemical combinations meeting a pre-defined threshold (e.g., 30% inhibition and other criteria defined below) were then run in singleton concentration-response format with maximum concentration of 20 uM for CYPs and 50 uM for all others. Each assay was run with positive and negative controls, and concurrent controls on every plate. The follow-up (secondary) screen tested active chemical-pairs in concentration series, as well as a few additional assays not tested in the primary screen, some selected negative inactives, and several cases re-run in the concentration series for confirmatory purposes.
As for `CN(C)c1nc(=O)n(C2CCCCC2)c(=O)n1C`, the result was inactive.

On to `CCCCOC(=O)c1ccccc1C(=O)O`, for which the outcome was inactive. As for `COC(=O)c1c(C(F)F)nc(C(F)(F)F)c(C2=NCCS2)c1CC(C)C`, the AC50 is 6.46 µM (active). Turning to `COc1nc(C)nc(NC(=O)NS(=O)(=O)c2ccccc2Cl)n1`, the outcome was inactive. Turning to `CC(C)(C)C(=O)C(Oc1ccc(Cl)cc1)n1cncn1` (stereo unspecified), the call was inactive. Turning to `CCc1cccc(CC)c1N(COC)C(=O)CCl`, the result was inactive. Turning to `CC(C)Oc1cc(-n2nc(C(C)(C)C)oc2=O)c(Cl)cc1Cl`, the call was inactive. As for `CC(=NC#N)N(C)Cc1ccc(Cl)nc1`, the compound was called inactive.

Consider `COP(=O)(OC)OC=C(Cl)Cl`, for which the call was inactive. With `N#Cc1c[nH]cc1-c1cccc2c1OC(F)(F)O2`, the compound was classed as inactive. Still for that read-out and setting: then `CCCCOCN(C(=O)CCl)c1c(CC)cccc1CC`, with “inactive”.
